Data taken from ChEMBL document CHEMBL3433997, “St. Jude Leishmania screening dataset” (2016).

How the values were obtained:
Assay type in all cases: functional
[1] = biological target: Solute carrier family 2, facilitated glucose transporter member 1 (Homo sapiens) (UniProt P11166); test: ST_JUDE_LEISH: Cytotoxicity at 2uM final concentration against transgenic Leishmania Mexicana promastigotes LmGLUT1 that are glucose transport deficient and complemented with the human glucose transporter GLUT1. Activity is measured by DNA content using SYBR green in vitro
Sequence of Solute carrier family 2, facilitated glucose transporter member 1 (Homo sapiens) (P11166 whole entry): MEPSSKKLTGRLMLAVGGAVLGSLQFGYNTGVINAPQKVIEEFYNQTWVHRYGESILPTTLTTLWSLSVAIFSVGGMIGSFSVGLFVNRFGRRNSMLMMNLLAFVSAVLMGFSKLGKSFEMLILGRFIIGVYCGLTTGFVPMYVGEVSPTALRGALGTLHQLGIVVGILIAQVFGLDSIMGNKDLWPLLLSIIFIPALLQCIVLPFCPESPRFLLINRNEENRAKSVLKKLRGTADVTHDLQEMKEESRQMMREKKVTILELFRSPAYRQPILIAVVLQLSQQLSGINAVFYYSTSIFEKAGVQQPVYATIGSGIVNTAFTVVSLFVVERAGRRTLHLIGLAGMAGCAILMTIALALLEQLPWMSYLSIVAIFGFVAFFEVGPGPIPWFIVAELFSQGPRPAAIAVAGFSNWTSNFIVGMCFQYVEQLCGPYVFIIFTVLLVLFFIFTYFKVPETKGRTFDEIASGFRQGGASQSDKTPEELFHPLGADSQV

[2] = biological target: Hexose transporter 1 (Plasmodium falciparum) (UniProt O97467); test: ST_JUDE_LEISH: Cytotoxicity at 2uM final concentration against transgenic Leishmania Mexicana promastigotes LmPfHT that are glucose transport deficient and complemented with the Plasmodium falciparum hexose transporter. Activity is measured by DNA content using SYBR green in vitro
[3] = biological target: Glucose transporter (Leishmania mexicana) (UniProt O61059); test: ST_JUDE_LEISH: Cytotoxicity at 2uM final concentration against transgenic Leishmania Mexicana promastigotes LmGT2 that are glucose transport deficient and complemented with the L. Mexicana glucose transporter 2. Activity is measured by DNA content using SYBR green in vitro

Compound	inhibition [1]	inhibition [2]	inhibition [3]
NCc1cccc(-c2cccc(CNC3CCN(Cc4ccccc4)CC3)c2)c1	6.06%	5.41%	-0.37%
Nc1c2c(nc3ccc(Oc4ccc(Cl)cc4)cc13)CCCC2	60.9%	70.5%	40.5%
CCCCOC(=O)[C@H](CCC)NC(=O)c1ccc(NS(=O)(=O)c2ccc3nc(N)[nH]c(=O)c3c2)cc1	0.2%	-1.82%	0.77%
COc1ccc2c(NN=Cc3ccccc3F)ccnc2c1	3.28%	2.8%	2.7%
CCC[C@@H]([C@@H](CC(C)C)C(=O)N[C@@H](CCCCNC(=O)c1cccc(OC)c1)C(=O)Nc1nccs1)N(O)C=O	8.94%	10.2%	5.1%
CN(CCc1ccccn1)Cc1ccc(-c2ccc(-c3nc4ccccc4[nH]3)s2)cc1	-0.34%	-1.13%	-2.7%
N#Cc1cccc(C(=O)Nc2cccc(-c3ccc(CN4CCC(O)CC4)cc3)c2)c1	3.3%	-0.89%	0.83%
O=C(NCc1ccc(F)cc1)Nc1cccc(-c2ccc(-c3nc4cc(F)ccc4[nH]3)cc2)c1	6.43%	7.78%	7.37%
CC1CCN(CC[C@H]2CCCN2S(=O)(=O)c2cccc(NC(=O)c3ccc(-c4ccccc4)cc3)c2)CC1	3.61%	1.72%	-0.42%
O=C(Nc1ccc(Cl)cc1)c1ccc(CN2CCCN(Cc3ccsc3)CC2)cc1	2.78%	1.42%	7.21%
Cc1cccc2nc(-c3ccc(-c4ccc(CNCC5CCCO5)cc4)s3)[nH]c12 (stereo not drawn)	1.99%	2.71%	1.98%
COc1ccc(Nc2nccc(-c3cccc(NC(=O)c4cc5cc(F)ccc5[nH]4)c3)n2)cc1	3.61%	0.11%	-1.2%
NC1CCCN(Cc2cccc(-c3ccc(-c4nc5cc(C(F)(F)F)ccc5[nH]4)cc3)c2)C1 (stereo not drawn)	2.3%	0.39%	2.55%
Cc1cccc(C(=O)Nc2ccnc(N(C)CCCN(C)Cc3cccc(O)c3)c2)c1	-1.6%	1.08%	-0.23%
CS(=O)(=O)c1ccc2c(c1)CCN(CCC1CCC(NC(=O)C(=Cc3cccc(C#N)c3)c3ccc(-c4ccccc4)cc3)CC1)CC2 (stereo not drawn)	1.14%	2.77%	1.15%
CN1CCC(c2ccc(NC(=O)c3ccc(-c4cccc(C(F)(F)F)c4)o3)cc2)CC1	2.13%	1.69%	1.19%
N=C(N)c1ccc(-c2cc(-c3cccc(C(=N)N)c3)on2)cc1	3.39%	0.98%	2.32%
O=C(/C=C/c1ccc(Cl)c(Cl)c1)NCCCCCN1CCC(c2c[nH]c3ccccc23)CC1	1.33%	4.32%	3.63%
Cc1cccc2nc(-c3ccc(-c4ccc(CNCCCN5CCCC5=O)cc4)s3)[nH]c12	2.02%	3.54%	3.25%
CCCCN1CC[C@@H](CCC(O)c2cc(OCCC)nc3ccc(OC)cc23)[C@@H](CC)C1 (stereo partly drawn)	-0.6%	-1.53%	-1.52%
COc1ccc(CNC2CCN(C)CC2)cc1-c1ccc(S(=O)(=O)NC2CCC2)c(C)c1	0%	-0.22%	-0.25%
CCN(CC)/C(=N/C(=N)Nc1ccc(Cl)cc1)NCCCCCCCCN/C(=N\C(=N)Nc1ccc(Cl)cc1)N(CC)CC	0.33%	-0.74%	-0.07%
COc1ccc2nc3cc(Cl)ccc3c(N)c2c1	15.8%	10%	3.3%
CC(C)COc1ccc(Cl)cc1Cc1ccc(-c2nc3ccc(F)cc3[nH]2)o1	1.83%	0.95%	-0.47%

Compound	inhibition [1]	inhibition [2]	inhibition [3]
CCCCNc1ccc(C(=O)NC2CCN(C[C@H](O)c3ccnc4ccc(OC)cc34)CC2)cc1	9.46%	11.8%	3.39%
COc1ccc(CCn2c(=N)c(C(=O)NCc3cccnc3)cc3c(=O)n4ccccc4nc32)cc1	11.7%	10.9%	7.6%
NCC(=O)NC12CC3CC(CC(C3)C1)C2	1.01%	2.25%	1.66%
Nc1nc(Nc2ccc(Cl)cc2)nc2ccccc12	14%	12.4%	6.83%
Cc1ccc(OCCCCON2C(=N)N=C(N)NC2(C)C)cc1C	1.02%	1%	0.54%
CC1CCC(C[C@@H](C(=O)N[C@H](C(=O)Nc2nccs2)[C@@H](C)O)[C@H](CCC(F)(F)F)N(O)C=O)CC1 (stereo partly drawn)	0.36%	-2.34%	0.78%
O=C(Nc1ccc(OC2CCN(Cc3ccccc3)CC2)c(Cl)c1)c1cccs1	2.31%	4.54%	4.68%
CN1CCC(C(=O)N(Cc2ccc(-c3ccc(CNCCc4ccc(S(C)(=O)=O)cc4)cn3)cc2)C2CCN(Cc3ccccc3)CC2)CC1	3.07%	2.62%	5.75%
O=C(NCCCCN1CCC(c2ccc(Br)cc2)CC1)c1ccc(NC(=O)c2ccc(Cl)cc2)cc1	-0.29%	0.2%	-1.89%
COc1ccc(-c2cc(C(=O)N3CCc4ccccc43)c3ccccc3n2)cc1OC	-0.76%	1.24%	-0.93%
Nc1ncc(Cc2ccc3c(ccc4ccccc43)c2)c(N)n1	14.2%	12.7%	11.9%
COc1ccc(Cc2nc(/N=C(\N)Nc3ccccc3)ccc2OC)cc1	0.38%	1.68%	-0.02%
Cc1cc(C(=O)NC2CCN(Cc3ccccc3)CC2)ccc1-c1nc2ccc(C(F)(F)F)cc2[nH]1	3.67%	2.1%	3.25%
COc1ccccc1CCNC(=O)c1cc(Br)cc(N2CCN(c3ccncc3)CC2)c1	1.16%	2.75%	0.04%
CCCCCCNC(=N)c1ccc(OCCCCCOc2ccc(C(=N)NCCCCCC)cc2)cc1	58.5%	59.4%	37.2%
COc1ccc(-c2nc3c(NCc4ccccc4)nccc3[nH]2)c(OC)c1	4.06%	4.06%	2.67%
Cc1ccc(NC(=O)NC2CCN(CCCCCNC(=O)/C=C/c3ccc(Cl)c(Cl)c3)CC2)cc1	0.42%	1.16%	-5.98%
O=C(NCc1ccc(F)cc1)Nc1ccc(-c2cccc(-c3nc4cc(C(F)(F)F)ccc4[nH]3)c2)cc1	3.93%	2.38%	-0.05%
CC(C)CCNCc1ccc(OCc2cccc(COc3ccc(CNCCC(C)C)cc3I)c2)c(I)c1	0.58%	-0.4%	-0.23%
CCCC(C)Nc1nc(C)cc(N[C@@H](CC(C)C)C(=O)Nc2ccc(OC)cc2)n1 (stereo partly drawn)	3.3%	3.9%	1.36%
CCC(CC)CN1C(=O)C(C)(c2ccccc2)N=C1N (stereo not drawn)	-1.13%	-0.03%	-1.23%
Cc1[nH]c(C)c(-c2ccc(-c3ccc(OC(F)(F)F)cc3)cc2)c(=O)c1Br	2.4%	4.25%	3.37%
CC(C)Cn1cc(C2CCN(CCN3CCC(CNC(=O)c4ccc(-c5ccc(C#N)cc5)cc4)CC3)CC2)c2ccccc21	2.71%	5.31%	2.53%
Clc1ccc(-n2cnc3c(Nc4ccc(Oc5ccccc5)cc4)ncnc32)cc1Cl	1.38%	1.39%	-1.22%

Compound	inhibition [1]	inhibition [2]	inhibition [3]
COc1ccc2ncc(F)c(CCN3CC[C@H](NCc4cc(C#N)c5c(c4)OCCO5)[C@H](O)C3)c2c1	42.4%	57.5%	70.8%
Cc1cc(N[C@@H](Cc2ccccc2)C(=O)Nc2ccccc2)nc(NCC2CCCCC2)n1	12.8%	11.3%	10.7%
CC(C)(C)CCN1CCC(NC(=O)c2ccc(-c3cccc(C(F)(F)F)c3)s2)CC1	1.71%	5.61%	3.83%
Oc1cccc(/C=N/Nc2ccnc3cc(Cl)ccc23)c1	4.49%	0.91%	3.14%
Cc1n[nH]c2ccc(-c3cc(OC[C@@H](N)Cc4ccccc4)cnc3-c3ccccc3OCc3cccc(F)c3)cc12	9.75%	1.05%	-0.42%
Cc1cc(CNC(c2ccccc2)C2CCC2)cc(C)c1O (stereo not drawn)	14.2%	14.3%	10.1%
Cc1cc(F)ccc1C1CCN(CCCCNC(=O)c2ccc(NC(=O)c3ccc(Cl)cc3)cc2)CC1	1.66%	0.36%	0.87%
COC(=O)c1cc(C(=O)CN(Cc2ccccc2)C(C)C)ccc1O	4.78%	5.9%	4.16%
COc1ccc(-c2ccc(NC(=O)c3ccc(Cl)cc3)cc2)cc1CN1CCN(C)CC1	-0.67%	-2.59%	-0.55%
COc1ccc2nc3ccccc3c(NCCN3CCN(C)CC3)c2c1	7.5%	5.93%	4.16%
Cc1ccc(N2C(=O)C3C(C2=O)C2(c4ccccc4)C(=O)C3(c3ccccc3)C(c3ccccc3)=C2c2ccccc2)cc1 (stereo not drawn)	0.73%	0.67%	-1.83%
CC(=O)Nc1ccc2[nH]cc(C3CCN(CC4CCC(NC(=O)/C=C/c5ccc(Cl)c(Cl)c5)CC4)CC3)c2n1 (stereo not drawn)	-0.73%	0.9%	-2.32%
Cc1ccc(S(C)(=O)=O)cc1/C=C/C(=O)O	9.4%	8.46%	10.4%
O=C(Oc1ccc(C2CNCCc3c2cc(OC(=O)c2ccc(O)cc2)c(OC(=O)c2ccc(O)cc2)c3Cl)cc1)c1ccc(O)cc1 (stereo not drawn)	4.39%	5.32%	4.76%
O=C(COc1ccc(C(=O)c2ccccc2)cc1)Nc1nccs1	0.24%	0.43%	-3.28%
COc1cccc(CNc2noc(-c3c(-c4ccccc4)noc3C)n2)c1OC	3.64%	3.83%	2.76%
CCOc1cc2ncnc(Nc3ccc(OCc4ccccc4Br)c(OC)c3)c2cc1OCC	5.55%	5.15%	2.49%
CCc1c(CCNCC/C=C/CCNCCc2ccc(OC)c(OC)c2CC)ccc(OC)c1OC	0.84%	1.33%	-1.26%
O=C(c1ccccc1)N(Cc1ccccc1-c1ccc(CNCCc2ccccc2)cc1)C1CCN(Cc2ccccc2)CC1	12.2%	10.8%	14.7%
N#Cc1cccc(NC(=O)Nc2ccc3c(c2)CN(Cc2c[nH]c4ncccc24)C3)c1	6.66%	7.47%	3.37%
CN(C)Cc1c(O)ccc2[nH]c(-c3ccc(F)cc3F)nc12	1.13%	1.4%	-1.59%
CNCc1ccc(CN(C)c2nc(N)c3cc(OC)c(OC)cc3n2)cc1	4.8%	5.4%	6.34%
COc1ccc(OC(C)CNC(=O)c2cc([N+](=O)[O-])ccc2-c2ccc(OC)cc2)cc1 (stereo not drawn)	0.03%	-1.79%	-4.55%
